Experimental data as given in PubChem BioAssay (NCATS).
Results filed as inconclusive are left out. Where a call stands in place of a potency, no number is given. Active and inactive are the calls of the source. Calls come from the whole dose curve; as a rule, active = well fitted inhibition curve with a large enough effect; inconclusive = small, poorly fitted or top-dose-only effect; inactive = flat fitted curve, though single readings scatter. Peptide text beside a SMILES is read from it. * marks the point of attachment. Cbz = O=C(OCc1ccccc1)*; CH2F = FC*

Tested on: CRL-7250
Assay: qHTS assay to identify novel small-molecules to repurpose for Merkel cell carcinoma treatment (AID 1296009); note: nearly all actives have a fitted effect of over 60% in size
Conditions: MCC and control cell lines, CellTiter-Glo viability, 72 h; series mostly up to 92 µM
Summary of the method: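 Viability readout: ATP luminescence (CellTiter-Glo) after 72 hr drug exposure at 37 degree celsius. Dose-response format was 8 points for NPC and 11 points for MIPE; data normalized to in-plate controls.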

SMILES	Potency	outcome
CC(C)(O)C1OC1C1=CC(=O)C2(C)OC2C1O (stereo not given)	inactive	–
CCNC(=O)C1CC(F)(c2ccc(CN3CCCC3)c(F)c2)C1 (stereo not given)	inactive	–
OCC1OC(Oc2cc(O)cc(/C=C/c3ccc(OC4OC(CO)C(O)C(O)C4O)cc3O)c2)C(O)C(O)C1O (stereo not given)	inactive	–
C=C(C)[C@@H]1CC[C@]2(C)CC[C@]3(C)C(CCC4[C@@]5(C)CC[C@H](O)C(C)(C)C5CC[C@]43C)C12 (stereo not given in full)	inactive	–
CC(=O)O[C@@H]1CC2C(/C=C(\C)C(=O)[C@@]3(O)C[C@@H](C)[C@H](OC(=O)c4ccccc4)C3/C=C/1C)C2(C)C (stereo not given in full)	inactive	–
C=CC/C=C\C/C=C\CCCCCCCc1cccc(O)c1C(=O)O	inactive	–
CN1CCc2cc3c(cc2C(=O)Cc2cc4c(cc2C1)OCO4)OCO3	inactive	–
CCCCc1ccc(NS(=O)(=O)c2ccc(F)cc2)cc1	inactive	–
C/C=C/C=C/C(CC(=O)O)Nc1ccc(C=O)cc1 (stereo not given)	inactive	–
COC(=O)C1=COC(O[C@@H]2O[C@H](COC(=O)/C=C/c3ccc(O)cc3)[C@@H](O)[C@H](O)[C@H]2O)C2C(CO)=CCC12 (stereo not given in full)	inactive	–
CC1=CC(=O)CC(C)(C)C1CCC(C)O[C@@H]1O[C@H](CO)[C@@H](O)[C@H](O)[C@H]1O (stereo not given in full)	inactive	–
C[C@@H]1O[C@@H](OC2C(CO)OC(OCC3OC(OC(=O)[C@]45CCC(C)(C)CC4C4=CCC6[C@@]7(C)CC[C@@H](O)[C@](C)(C(=O)O)C7CC[C@@]6(C)[C@]4(C)CC5)C(O)C(O)C3O)C(O)C2O)[C@H](O)[C@H](O)[C@H]1O (stereo not given in full)	–	inactive [at 9.27 µM]
CN(C)c1ccc(C2O[C@@H](c3ccccc3)C[C@H](c3ccccc3)O2)cc1 (stereo not given in full)	inactive	–
COC(=O)c1cc(OC)c(O[C@@H]2O[C@@H](C)[C@H](O)[C@@H](O)[C@H]2O)c(OC)c1	inactive	–
COc1cc2c(cc1OC)CN(C(=O)[C@@H](NCc1ccncc1)C(C)(C)C)CC2	inactive	–
O=S(=O)(Nc1ccccn1)c1ccc(N=Cc2c(O)[nH]c3ccc4ncsc4c23)cc1	–	inactive [at 9.27 µM]
C=C1CC2C3(C)C(O)CC(=O)C(C)(C)C3C(O)C(OC(C)=O)C2(C)C2C(=O)OC(C)(C(=O)OC)C(=O)C12C (stereo not given)	inactive	–
O=C(Nc1ccccc1C(=O)NC1CCCCNC1=O)c1cc2ccccc2s1 (stereo not given)	inactive	–
COC(=O)CC[C@H](NC(=O)[C@H](CC(C)C)NC(=O)OCc1ccccc1)C(=O)N[C@@H](Cc1cnc[nH]1)C(=O)N[C@@H](CC(=O)OC)C(=O)CF (Cbz-LE(OMe)HD(OMe)-CH2F)	–	inactive [at 9.27 µM]
CCC(C)C(=O)O[C@@H]1[C@@H](O)[C@@H](O[C@H]2O[C@H](CO)[C@@H](O)[C@H](O)[C@H]2O)O[C@H](CO)[C@H]1O (stereo not given in full)	inactive	–

SMILES	Potency	outcome
COC(=O)C(CC1(O)c2ccccc2N2C(=O)C(CC(C)C)NC21)n1cnc2ccccc2c1=O (stereo not given)	inactive	–
CC(C)S(=O)(=O)N[C@H]1CCOC[C@@H]1c1ccc(-c2ccc(C#N)s2)cc1	inactive	–
C/C(=C\CCC(C)CCO)C(=O)O[C@@H]1[C@@H](O)[C@H](OC2OC=C(C(=O)O)C3CCC(C)(O)C23)O[C@H](CO)[C@H]1O (stereo not given in full)	inactive	–
Cc1ccnn1-c1ccc(C(=O)N2CCN(S(=O)(=O)c3ccc(Cl)c(C(F)(F)F)c3)CC2)cc1	inactive	–
O=C(CN1C(=O)C2(CCCC2)NCC1c1cc(F)cc(F)c1)Nc1ccc2c(c1)CC1(C2)C(=O)Nc2ncccc21 (stereo not given)	inactive	–
CCC/C=C/C=C/C1CC(O)C(O)C(=O)C1CO (stereo not given)	inactive	–
CC(CCO)CCC1C2(C)CCCC(C)(C)C2CC[C@@]1(C)O (stereo not given in full)	inactive	–
COc1ccc(CCC(=O)O)c(O[C@@H]2O[C@H](CO)[C@@H](O)[C@H](O)[C@H]2O)c1	inactive	–
CC(O)CCC1C(CO[C@@H]2O[C@H](CO)[C@@H](O)[C@H](O)[C@H]2O)CC(O)CC1(C)C (stereo not given in full)	inactive	–
CC[C@H]1OC(=O)[C@H](C)[C@@H](OC2C[C@@](C)(OC)[C@@H](O)[C@H](C)O2)[C@H](C)[C@@H](OC2O[C@H](C)C[C@H](NC)[C@H]2O)[C@](C)(O)C[C@@H](C)CN(C)[C@H](C)[C@@H](O)[C@]1(C)O (stereo not given in full)	inactive	–
Cc1ccc(NC(=O)C(=O)NC2CC(C)(C)NC(C)(C)C2)cc1	inactive	–
C=C1CC[C@H]2[C@@](C)(CCC(O)[C@@]2(C)CO)[C@@H]1C/C=C(/C(=O)O)C(O)CO (stereo not given in full)	inactive	–
O=C1COc2nccc(-c3ccccc3F)c2CN1Cc1cc(C(F)(F)F)cc(C(F)(F)F)c1	inactive	–
C=C1CCC2C(C)(C(=O)OC)CCCC2(C)C1CCC(C)CC(=O)O (stereo not given)	inactive	–
NC(=O)[C@H]1CCCCc2c1[nH]c1ccc(Cl)cc21	inactive	–
C/C=C/C=C/C1=C2C(=O)C3(C)C4C(C(=O)CC(O)/C=C/C)=C(O1)C1(C)C2C2(C)OC1(O)C4(C)OC23O (stereo not given)	inactive	–
C[C@@H]1O[C@@H](O[C@H]2[C@H](O)[C@@H](O)[C@H](OC[C@H]3O[C@@H](OC(=O)[C@]45CCC(C)(C)C[C@H]4C4=CCC6[C@@]7(C)CC[C@H](O[C@@H]8OC[C@H](O)[C@H](O[C@@H]9O[C@H](CO)[C@@H](O)[C@H](O)[C@H]9O)[C@H]8O)[C@@](C)(CO)C7CC[C@@]6(C)[C@]4(C)CC5)[C@H](O)[C@@H](O)[C@@H]3O)O[C@@H]2CO)[C@H](O)[C@H](O)[C@H]1O (stereo not given in full)	–	inactive [at 9.27 µM]
C=C1[C@H]2[C@H](O[C@@H]3O[C@H](COC(=O)/C=C/c4cc(OC)c(O)c(OC)c4)[C@@H](O)[C@H](O)[C@H]3O)OC=C(C(=O)O)[C@H]2C[C@@H]1O	inactive	–
COc1c2c(c(C)c3c1C(=O)OC3)OC1(C)CC(O)C34OC(O)(CCC3(C)C1C2)OC4(C)C (stereo not given)	inactive	–
C=C[C@H]1[C@H](O[C@@H]2O[C@H](CO)[C@@H](O)[C@H](O)[C@H]2O)OC=C2C(=O)N3Cc4c([nH]c5ccccc5c4=O)[C@@H]3C[C@H]21	inactive	–

SMILES	Potency	outcome
CC(C)S(=O)(=O)NC[C@H](C)c1ccc(NC(=O)c2cc(F)cc(F)c2)cc1	inactive	–
CC1CCC2(C(=O)OC3OC(COC4OC(CO)C(O)C(O)C4O)C(O)C(O)C3O)CCC3(C)C(=CCC4C5(C)CCC(O)C(C)(C(=O)O)C5CCC43C)C2C1(C)O (stereo not given)	–	inactive [at 9.27 µM]
CCC(C)/C=C(C)/C=C/C1=CC2=C(Cl)C(=O)C(C)(OC(C)=O)C(=O)C2(O)C(OC)O1 (stereo not given)	inactive	–
COc1ccc(C(O[C@@H]2O[C@H](CO)[C@@H](O)[C@H](O)[C@H]2O)C(CO)Oc2ccc(/C=C/CO)cc2OC)cc1O (stereo not given in full)	inactive	–
C[C@@H]1O[C@@H](O[C@H]2[C@H](O)[C@@H](C(=O)O)O[C@@H](O[C@H]3CC[C@@]4(C)C(CC[C@]5(C)C4CC=C4C6CC(C)(C)CC[C@]6(C(=O)O)CC[C@]45C)C3(C)C)[C@@H]2O[C@@H]2O[C@H](CO)[C@@H](O)[C@H](O)[C@H]2O)[C@H](O)[C@H](O)[C@H]1O (stereo not given in full)	–	inactive [at 9.27 µM]
C=CCCN1CCC2(CC1)CN(C(=O)c1c(F)cccc1F)c1ccc(Cl)cc12	inactive	–
C=C(C(=O)O)[C@@H]1CC[C@@]2(C)CC[C@H](O)[C@@]2(C(C)=O)C1	inactive	–
CC1(C)CC[C@]2(C(=O)O)CC[C@]3(C)C(=CCC4[C@@]5(C)CC[C@H](O[C@H]6O[C@H](C(=O)O)[C@@H](O)[C@H](O[C@@H]7O[C@H](CO)[C@H](O)[C@H](O)[C@H]7O)[C@H]6O)C(C)(C)C5CC[C@]43C)[C@@H]2C1 (stereo not given in full)	–	inactive [at 9.27 µM]
Cc1ncc([N+](=O)[O-])n1CC(O)CN1CCOCC1 (stereo not given)	inactive	–
CC(=O)c1cc2c(cc1O)OC(C)(C)C=C2	inactive	–
COC(=O)C1=COC(O[C@@H]2O[C@H](CO)[C@@H](O)[C@H](O)[C@H]2O)[C@H]2[C@@H]1[C@H](OC(=O)CCc1ccc(O)cc1)C[C@]2(C)O (stereo not given in full)	inactive	–
CC(C)C1C(OC(=O)/C=C/c2ccccc2)CC2(C)OC2CCC2(C)OC2C1O (stereo not given)	inactive	–
C=CC(C)(O)CC/C=C(/C)C(=O)OC1C(OC2OCC(OC3OC(CO)C(O)C(O)C3O)C(OC3OCC(O)C(OC4OC(C)C(O)C(O)C4O)C3O)C2O)COC(OC(=O)C23CCC(C)(C)CC2C2=CCC4C5(C)CCC(OC6OC(CO)C(OC7OC(CO)C(O)C(OC8OCC(O)C(O)C8O)C7O)C(O)C6O)C(C)(C)C5CCC4(C)C2(C)CC3O)C1O (stereo not given)	–	inactive [at 4.96 µM]
NC(=O)NCCCC(NC(=O)Cc1ccccc1)C(=O)O (stereo not given)	inactive	–
CC1(C)CC[C@]2(C(=O)O[C@@H]3O[C@H](CO[C@@H]4O[C@H](CO)[C@@H](O)[C@H](O)[C@H]4O[C@@H]4O[C@H](CO)[C@@H](O)[C@H](O)[C@H]4O)[C@@H](O)[C@H](O[C@@H]4O[C@H](CO)[C@@H](O)[C@H](O)[C@H]4O)[C@H]3O)CC[C@]3(C)C(=CCC4[C@@]5(C)CC[C@@H](O)[C@@](C)(C(=O)O[C@@H]6O[C@H](CO)[C@@H](O)[C@H](O)[C@H]6O)C5CC[C@]43C)[C@@H]2C1 (stereo not given in full)	–	inactive [at 9.27 µM]
CC(=O)c1ccc(O[C@@H]2O[C@H](CO[C@@H]3OC[C@@H](O)[C@H](O)[C@H]3O)[C@@H](O)[C@H](O)[C@H]2O)cc1	inactive	–
CCC(C)C(=O)OC[C@H]1O[C@H](O[C@H]2O[C@H](CO)[C@@H](O)[C@H](O)[C@H]2O)[C@H](O)[C@@H](O)[C@@H]1O (stereo not given in full)	inactive	–
COc1cc(/C=C/C(=O)O[C@H]2[C@H](OC(=O)/C=C/c3cc(OC)c(O)c(OC)c3)O[C@H](CO[C@@H]3O[C@H](CO)[C@@H](O)[C@H](O)[C@H]3O)[C@@H](O)[C@@H]2O)ccc1O	inactive	–
CC1C(=O)OCC2=CCN3CCC(OC(=O)C(C)(O)C1(C)O)C23 (stereo not given)	inactive	–
CC1(C)CC[C@]2(C(=O)O)CC[C@]3(C)C(=CCC4[C@@]5(C)C[C@H](O)[C@H](O[C@@H]6OC[C@H](O)[C@H](O)[C@H]6O)[C@@](C)(CO)C5CC[C@]43C)[C@@H]2C1 (stereo not given in full)	inactive	–
